# Laboratory results published in the supplement of paper PMC8728848.
# The full list was thinned out, with the strongest signals kept by preference.
# Legend:
# Assay in all cases: glycan array binding signal (z-score within array); higher = stronger binding
# Conditions in all cases: glycan notation: IUPAC condensed, linker removed
# [1] = target: Fuc(a1-2)Gal(b1-3)GalNAc(a1-3)[Fuc(a1-2)]Gal(b1-4)Glc
# Outline: (§1)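 The binding signal is a Z-score computed within each array and averaged over linkers. Arrays of the same protein sequence at different concentrations or buffers were also averaged together. Data originate from 3228 arrays in the Consortium for Functional Glycomics database, kept only where the protein sequence was available.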
# [2] = target: Fuc(a1-2)Gal(b1-3)GlcNAc(b1-3)[Fuc(a1-2)Gal(b1-3)GlcNAc(b1-6)]GalNAc
# Outline: as §1
# [3] = target: Fuc(a1-2)Gal(b1-4)Fuc(a1-3)]GlcNAc(b1-2)Man(a1-3)[Fuc(a1-2)Gal(b1-4)[Fuc(a1-3)]GlcNAc(b1-2)Man(a1-6)]Man(b1-4)GlcNAc(b1-4)GlcNAc
# Outline: as §1
# [4] = target: Fuc(a1-2)Gal(b1-4)GlcNAc(b1-2)Man(a1-3)[Fuc(a1-2)Gal(b1-4)GlcNAc(b1-2)Man(a1-6)]Man(b1-4)GlcNAc(b1-4)GlcNAc
# Outline: as §1
# [5] = target: Fuc(a1-2)Gal(b1-4)GlcNAc(b1-2)Man(a1-3)[Fuc(a1-2)Gal(b1-4)GlcNAc(b1-2)Man(a1-6)]Man(b1-4)GlcNAc(b1-4)[Fuc(a1-6)]GlcNAc
# Outline: as §1
# [6] = target: Fuc(a1-2)Gal(b1-4)GlcNAc(b1-3)Gal(b1-4)GlcNAc(b1-2)Man(a1-3)[Fuc(a1-2)Gal(b1-4)GlcNAc(b1-3)Gal(b1-4)GlcNAc(b1-2)Man(a1-6)]Man(b1-4)GlcNAc(b1-4)GlcNAc
# Outline: as §1
# [7] = target: Fuc(a1-2)Gal(b1-4)GlcNAc(b1-6)GalNAc
# Outline: as §1
# [8] = target: Fuc(a1-2)[Gal(a1-4)]Gal(b1-4)GlcNAc
# Outline: as §1
# [9] = target: Fuc(a1-2)[GalNAc(a1-3)]Gal(b1-3)GlcNAc
# Outline: as §1
# [10] = target: Fuc(a1-2)[GalNAc(a1-3)]Gal(b1-4)[Fuc(a1-3)]GlcNAc
# Outline: as §1
# [11] = target: Fuc(a1-2)[GalNAc(a1-4)]Gal(b1-4)GlcNAc
# Outline: as §1
# [12] = target: Fuc(b1-3)GlcNAc
# Outline: as §1
# [13] = target: Gal(a1-3)Gal(b1-3)GlcNAc(b1-3)GalNAc
# Outline: as §1
# [14] = target: Gal(a1-3)Gal(b1-4)Glc
# Outline: as §1
# [15] = target: Gal(a1-3)GalNAc
# Outline: as §1
# [16] = target: Gal(b1-3)GalNAc(b1-3)Gal
# Outline: as §1
# [17] = target: Gal(b1-3)[Fuc(a1-4)]GlcNAc(b1-6)GalNAc
# Outline: as §1
# [18] = target: Gal(b1-3)[GlcNAc(b1-6)]GalNAc
# Outline: as §1
# [19] = target: Gal(b1-4)GlcNAc
# Outline: as §1
# [20] = target: Gal(b1-4)GlcNAc(b1-2)Man(a1-3)[Gal(b1-4)GlcNAc(b1-2)Man(a1-6)][Gal(b1-4)GlcNAc(b1-4)]Man(b1-4)GlcNAc(b1-4)[Fuc(a1-6)]GlcNAc
# Outline: as §1
# [21] = target: Gal(b1-4)GlcNAc(b1-3)Gal(b1-4)GlcNAc(b1-3)Gal(b1-4)GlcNAc(b1-2)Man(a1-3)[Gal(b1-4)GlcNAc(b1-3)Gal(b1-4)GlcNAc(b1-3)Gal(b1-4)GlcNAc(b1-2)Man(a1-6)]Man(b1-4)GlcNAc(b1-4)[Fuc(a1-6)]GlcNAc
# Outline: as §1
# [22] = target: Gal(b1-4)GlcNAc(b1-3)Gal(b1-4)GlcNAc(b1-3)Gal(b1-4)GlcNAc(b1-3)Gal(b1-4)GlcNAc(b1-2)Man(a1-3)[Gal(b1-4)GlcNAc(b1-3)Gal(b1-4)GlcNAc(b1-3)Gal(b1-4)GlcNAc(b1-3)Gal(b1-4)GlcNAc(b1-2)Man(a1-6)]Man(b1-4)GlcNAc(b1-4)GlcNAc
# Outline: as §1
# [23] = target: Gal(b1-4)GlcNAc(b1-3)Gal(b1-4)GlcNAc(b1-3)Gal(b1-4)GlcNAc(b1-3)Gal(b1-4)GlcNAc(b1-2)Man(a1-3)[Gal(b1-4)GlcNAc(b1-3)Gal(b1-4)GlcNAc(b1-3)Gal(b1-4)GlcNAc(b1-3)Gal(b1-4)GlcNAc(b1-2)Man(a1-6)]Man(b1-4)GlcNAc(b1-4)[Fuc(a1-6)]GlcNAc
# Outline: as §1
# [24] = target: Gal(b1-4)GlcNAc(b1-3)Gal(b1-4)GlcNAc(b1-3)Gal(b1-4)GlcNAc(b1-3)Gal(b1-4)GlcNAc(b1-2)[Gal(b1-4)GlcNAc(b1-3)Gal(b1-4)GlcNAc(b1-3)Gal(b1-4)GlcNAc(b1-3)Gal(b1-4)GlcNAc(b1-6)]Man(a1-6)[Gal(b1-4)GlcNAc(b1-3)Gal(b1-4)GlcNAc(b1-3)Gal(b1-4)GlcNAc(b1-3)Gal(b1-4)GlcNAc(b1-2)Man(a1-3)]Man(b1-4)GlcNAc(b1-4)[Fuc(a1-6)]GlcNAc
# Outline: as §1
# [25] = target: Gal(b1-4)GlcNAc(b1-3)Gal(b1-4)GlcNAc(b1-3)Gal(b1-4)GlcNAc(b1-3)Gal(b1-4)GlcNAc(b1-3)Gal(b1-4)GlcNAc(b1-2)Man(a1-3)[Gal(b1-4)GlcNAc(b1-3)Gal(b1-4)GlcNAc(b1-3)Gal(b1-4)GlcNAc(b1-3)Gal(b1-4)GlcNAc(b1-3)Gal(b1-4)GlcNAc(b1-2)Man(a1-6)]Man(b1-4)GlcNAc(b1-4)GlcNAc
# Outline: as §1
binder,measurement,setting,value
DrGal3 (Danio rerio) (protein) MDLSDALDAPPQQNNQQAGGPVWPGQPANPVWPGQPANPTWPGQPNQPAWPGQPNQQWPGQPGQPTAPGWPGPAPQTGPYGAPGQAPQVLTVPLDFPLQNGAYNKMLITINGEVKPNAKQFTVNLRRGNDIAFHINPRFSEGGKPVIVRNSMIGNNWGREERELPSFPFVPGKPFEMKILITDTEYKVAVNKSHLLEFKHRVFELNQITGLSIYNDVTLSTVNVETLQ,glycan array binding signal (z-score),[1],-0.254
same,glycan array binding signal (z-score),[2],-0.164
same,glycan array binding signal (z-score),[3],-0.125
same,glycan array binding signal (z-score),[4],-0.218
same,glycan array binding signal (z-score),[5],-0.209
same,glycan array binding signal (z-score),[6],1.52
same,glycan array binding signal (z-score),[7],-0.25
same,glycan array binding signal (z-score),[8],-0.087
same,glycan array binding signal (z-score),[9],-0.212
same,glycan array binding signal (z-score),[10],-0.206
same,glycan array binding signal (z-score),[11],-0.233
same,glycan array binding signal (z-score),[12],-0.277
same,glycan array binding signal (z-score),[13],-0.287
same,glycan array binding signal (z-score),[14],-0.233
same,glycan array binding signal (z-score),[15],-0.007
same,glycan array binding signal (z-score),[16],-0.183
same,glycan array binding signal (z-score),[17],-0.208
same,glycan array binding signal (z-score),[18],-0.231
same,glycan array binding signal (z-score),[19],-0.237
same,glycan array binding signal (z-score),[20],-0.247
same,glycan array binding signal (z-score),[21],4.37
same,glycan array binding signal (z-score),[22],4.2
same,glycan array binding signal (z-score),[23],5.59
same,glycan array binding signal (z-score),[24],4.6
same,glycan array binding signal (z-score),[25],6.65
